# Results from PubChem BioAssay AID463173 (ICCB-Longwood Screening Facility, Harvard Medical School, 2010).
# Hit rate of the full screen: of about 52,000 compounds, about 4,300 (8.3%) were called active. The sample as a whole holds a higher share of actives than the screen did. A number with no mark means an inactive call. Cut-off read from the data, not from the text of the source: active = survival mostly below about 52% (no sharp cut-off); inactive = mostly above about 56%.
# System: DeltatarO mutant
# Assay: growth inhibition of S. aureus wild type versus tarO mutant, primary screen, teichoic acid synthesis inhibitors, RN4220, OD600 (AID 463173)
# Conditions: OD600, 18 h, active compounds read low, screened at 18.75 µg/mL (by protocol)
row,SMILES,survival
1,COc1ccc(-c2nc3ccccc3s2)cc1NC(=O)c1ccc(F)cc1,137%
2,CC(=O)c1ccc(NC(=O)C(Cc2ccccc2)NS(=O)(=O)c2ccc3c(c2)CCC(=O)N3)cc1 (configuration not stated),84%
3,CC1CCCN(C(=O)c2cc3c(Cl)nc4ccccc4c3s2)C1 (configuration not stated),-5% (active)
4,CN(c1ccccc1)S(=O)(=O)c1nnc(NC(=O)c2cccs2)s1,43%
5,CCOc1cccc2cc(-c3nc(-c4ccc(Cl)cc4)c(C)s3)c(=O)oc12,105%
6,O=c1ccc2cc(S(=O)(=O)Nc3ccc(OC(F)(F)F)cc3)ccc2[nH]1,91%
7,Cc1nc2nc(SCC(=O)NCc3ccccc3)nn2c(C)c1Cc1ccccc1Cl,147%
8,O=c1c2oc3ccccc3c2n(Cc2ccccc2F)c(=O)n1Cc1ccco1,77%
9,CCOc1ccc(C(=O)Cn2c(=O)n3nc(CCn4nc(C)cc4C)nc3c3cc(OC)c(OC)cc32)cc1,98%
10,Cc1ccc(S(=O)(=O)Nc2nc(C)c(NC(=O)NC3C=NN=C3)s2)cc1,90%
11,O=C(COc1ccc2oc3c(c2c1)CCCC3)Nc1ccc(Cl)cc1,85%
12,Cc1cc(Cl)ccc1NC(=O)CS(=O)(=O)c1cccc2nsnc12,125%
13,COc1ccccc1C(OC(=O)c1ccco1)C(=O)NCC1CCCO1 (configuration not stated),85%
14,CCOC(=O)c1sc(NC(=O)/C=C/c2ccc(C(C)C)cc2)c(C(=O)OCC)c1C,52%
15,COc1cc(OC)c(NC(=O)CCc2nc(C3=CCN(Cc4cccc(Cl)c4)CC3)no2)cc1Cl,75%
16,COC(=O)c1ccc(Cn2c(SCc3ccccc3F)nc3ccncc32)cc1,42% (active)
17,COc1ccc(C(=O)NCCSc2c[nH]c3ccccc23)cc1OC,76%
18,CCOC(=O)Cn1c(=O)n(CC2CCCO2)c2nc(-c3ccc(OCC)cc3)nc(C(N)=O)c21 (configuration not stated),-2% (active)
19,O=C(O)c1ccc(Nc2nc(-c3ccccc3)c3cc(Br)ccc3n2)cc1,21% (active)
20,Cc1cccc(C(=O)Nc2nc(-c3nnn(-c4cc(C)ccc4C)c3C)ns2)c1,94%
21,COc1cc(C2c3c(-c4cc(C)ccc4O)n[nH]c3C(=O)N2Cc2cccnc2)cc(OC)c1OC (configuration not stated),83%
22,Cc1ccc(CNC(=O)c2ccc(CSCc3cccc(C)c3)o2)cc1,93%
23,Cc1ccc2c(CC(=O)Nc3ccc(S(=O)(=O)N4CCCCC4C)cc3)coc2c1C (configuration not stated),53%
24,Cc1cccc(NC(=O)C(=O)NCC(c2cccnc2)N2CCc3ccccc3C2)c1C (configuration not stated),86%

row,SMILES,survival
1,Cc1ccc(CNC(=O)c2ccc(CS(=O)(=O)Cc3ccc(F)cc3)o2)cc1,77%
2,O=S(=O)(c1ccc(-c2csc(=Nc3ccc(OC(F)(F)Cl)cc3)n2CCCO)cc1)N1CCCC1,159%
3,Cc1cc(C)n(-c2nc3cc(Cl)ccc3nc2Nc2ccc(C)c(F)c2)n1,91%
4,N#Cc1c(NC(=O)c2cc3nc(-c4ccc(Br)cc4)cc(C(F)(F)F)n3n2)sc2c1CCCC2,32% (active)
5,Cc1ccc(-n2ncc3c(Nc4ccc5c(c4)OCCO5)ncnc32)cc1Cl,117%
6,CC(C)CC(=O)Nc1nnc2n1CCS2,99%
7,CCOc1ccc(C(=O)Nc2ccc3oc(-c4ccc5ccccc5c4)nc3c2)cc1,74%
8,COc1ccc(-c2nn(CC(=O)NC3CCCC3)c3c2cnc2ccc(F)cc23)cc1,46% (active)
9,CCC(C)Sc1oc(-c2ccco2)nc1S(=O)(=O)c1ccc(Cl)cc1 (configuration not stated),49% (active)
10,COc1cc(C(=O)NCC(c2cccs2)S(=O)(=O)c2ccc(F)cc2)cc(OC)c1OC (configuration not stated),104%
11,COc1ccc(-n2cc(C(=O)NCc3cccc(OC)c3)c3ccccc3c2=O)cc1,110%
12,COc1ccc(CNC(=O)CCCN2C(=O)CCn3nc(-c4cn(C)c5ccccc45)cc32)cc1,88%
13,COc1ccccc1C1c2c(-c3ccc(Cl)cc3)n[nH]c2C(=O)N1c1ccc(C)cc1 (configuration not stated),79%
14,CCCCSCCCNC(=O)c1cn(C)c2ccc(S(=O)(=O)N3CCCCCC3)cc2c1=O,63%
15,Cc1ccc(-c2cc3ncc(C(=O)c4cc(Cl)c(C)cc4O)cn3n2)cc1,84%
16,CCN1CCN(c2cc(C)c3cc(NC(=O)/C=C/c4cccc(Cl)c4)ccc3n2)CC1,44% (active)
17,CC1=C(c2ccc(Cl)cc2)S(=O)(=O)N=C1N1CCC(C(=O)NCCc2ccco2)CC1,81%
18,O=S(=O)(NCC(c1cccs1)S(=O)(=O)c1ccccc1)c1ccccc1 (configuration not stated),115%
19,CCc1nc2nc(C)c(NS(=O)(=O)c3ccc(F)c(C)c3)c(=O)n2[nH]1,123%
20,Cc1ccc(S(=O)(=O)Nc2cc(Cl)c3oc4c(c3c2)CCCC4)cc1,117%
21,O=C(CN1C(=O)CSC1=O)c1ccccc1,88%
22,CC(=O)Nc1ccc(NC(=O)C2CCN(S(=O)(=O)c3ccc4c(c3)CCCC(=O)N4)CC2)cc1,85%
23,CCOC(=O)c1cc2c(=O)n3ccccc3nc2n(Cc2ccco2)c1=NC(=O)c1c(F)cccc1Cl,42%
